# Data published in PubChem BioAssay AID492973 (The Scripps Research Institute Molecular Screening Center, 2010).
# Unmarked numbers belong to inactive results. The source made the active and inactive calls.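 How the source made its calls: active means inhibition above 50% of the enzyme in parasite cell lysate; inactive means the rest.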
# Assay: malaria lysate leucine aminopeptidase inhibition – cell lysate, fluorescence, Plasmodium falciparum lysate, powder samples, late-stage follow-up (AID 492973)
# Details: P. falciparum cell lysate, H-Leu-NHMec fluorescence; at 5 µM; stronger effect = higher value
row,Structure (SMILES),inhibition
1,COC(=O)c1cccc(NC(=O)CSc2nc(C)cc(=O)[nH]2)c1,26%
2,CC(C)c1ccc(NC(=O)[C@H]2CCCC[C@H]2C(=O)O)cc1,27%
3,COC(=O)c1c(-c2ccco2)csc1NC(=O)[C@H]1CC=CC[C@H]1C(=O)O,51% (active)
4,Cc1ccc(Nc2nnc(SCc3cc(=O)n4ccsc4n3)s2)c(C)c1,22%
5,COc1ccc(C(C)(C)C)cc1NC(=O)[C@H]1CC=CC[C@H]1C(=O)O,40%
6,COc1cc(NC(=O)CSc2nc3cc(C)ccc3cc2C)c(C(=O)O)cc1OC,64% (active)
7,O=C(Nc1cc(Cl)ccc1Cl)[C@H]1CC=CC[C@H]1C(=O)O,9%
8,CCOC(=O)c1c(-c2cccc(C)c2)csc1NC(=O)[C@H]1CC=CC[C@H]1C(=O)O,26%
9,O=C(Nc1ccc(Cl)cc1)Nc1cccc(C(=O)O)c1,65% (active)
